From PubChem BioAssay AID2551 (National Center for Advancing Translational Sciences (NCATS), 2010) come the findings set out here.

The campaign covered roughly 310,000 compounds. About 17,000 (5.5%) were called active. A call without a number means that no potency is given here. Roughly 11% stayed inconclusive and do not appear here. Calls come from the whole dose curve; as a rule, active = well fitted inhibition curve with a large enough effect; inconclusive = small, poorly fitted or top-dose-only effect, or effect the other way; inactive = no such curve, though single readings can be large or run the other way. For the sample, actives were picked, then their nearest neighbours and some compounds at random.
Potency is the fitted concentration of half-maximal effect.

Sequence of Nuclear receptor ROR-gamma (Mus musculus) (P51450 whole entry, looked up, the tested form may be a part): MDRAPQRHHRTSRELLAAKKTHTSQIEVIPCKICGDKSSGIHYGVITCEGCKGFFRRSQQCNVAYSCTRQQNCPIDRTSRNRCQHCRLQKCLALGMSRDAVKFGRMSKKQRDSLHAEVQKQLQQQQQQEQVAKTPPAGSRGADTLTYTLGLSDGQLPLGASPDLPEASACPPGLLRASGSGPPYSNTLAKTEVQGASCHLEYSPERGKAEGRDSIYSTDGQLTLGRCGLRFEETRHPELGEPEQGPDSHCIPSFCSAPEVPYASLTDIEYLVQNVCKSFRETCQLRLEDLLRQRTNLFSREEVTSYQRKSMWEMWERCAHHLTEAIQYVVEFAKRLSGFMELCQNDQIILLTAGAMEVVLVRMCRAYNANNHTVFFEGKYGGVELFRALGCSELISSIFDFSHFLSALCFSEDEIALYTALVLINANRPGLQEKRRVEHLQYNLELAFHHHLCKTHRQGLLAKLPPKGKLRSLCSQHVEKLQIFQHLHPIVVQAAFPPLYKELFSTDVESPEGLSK

This assay has as its target Nuclear receptor ROR-gamma (Mus musculus) (UniProt P51450). Description: qHTS for inhibitors of ROR gamma transcriptional activity. Note: nearly all actives have a fitted effect of over 60% in size. Particulars: Drosophila S2 Gal4-RORgamma UAS-luciferase reporter, 20 h; series mostly up to 53.6 µM. The procedure, abridged: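 Stable Schneider cell line, Gal4 DNA-binding domain fused to ROR gamma, UAS-luciferase. Cmpd 1 hr RT → CuSO4 700 uM final → 20 hr RT → luciferase reagent 10 min → luminescence.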
For `C=CCOc1c(CNn2cn[nH]c2=S)cccc1OC`, the Potency is 11.2 µM (active).

Turning to `Cc1ccc(CS(=O)Cc2ccc(C(=O)N3CCOCC3)o2)cc1` (configuration not stated), the Potency entry is “inactive”.

For the compound `CN(Cc1ccccc1)C(=O)C1CCCN(c2ncnc3c2nc2n3CCCCC2)C1` (configuration not stated), the Potency result was “inactive”.

Regarding `Cc1[nH]n(-c2ccccc2)c(=O)c1/C=N/NC(=O)c1ccoc1C`, the Potency is 0.251 µM (active).

As to `Cc1ccc(OS(=O)Nc2cccc3nccnc23)cc1` (configuration not stated), the Potency is 3.98 µM (active).

With `COc1ccc(/C=N/NC(=O)c2ccncc2)cc1CN1CCCc2ccccc21`, the Potency was 11.2 µM (active).

Consider `S=c1[nH]nc(COc2ccccc2)n1-c1ccccc1`, for which the Potency is 3.98 µM (active).

On to `COc1ccc(C(=O)O/N=C(\N)c2ccccn2)cc1[N+](=O)[O-]`, for which the activity change, negative = inhibition is -42.4% [at 1.91 µM] (inactive).

Turning to `COCCN(CC(=O)Nc1ccccc1C)S(=O)(=O)c1ccc(S(=O)(=O)N2CCCC2)cc1`, the Potency result was “inactive”.

Consider `O=C(N/N=C/c1ccccc1O)C1CCCC1`, for which the Potency was 0.158 µM (active).

`COc1ccc(NC(=O)CN2C(=O)CSc3ccc(S(=O)(=O)N4CCC(C)CC4)cc32)cc1`: the Potency entry was “inactive”.

Turning to `Cc1cccc(-c2nnc(SCC(=O)O)n2Cc2ccccc2)c1`, the Potency result was “inactive”.

For `COc1ccc(CCNC(=O)CN2C(=O)CCSc3ccccc32)c(OC)c1`, the Potency entry was “inactive”.

Take `COCCCNC(=O)Cn1cc(/C=C(\C#N)C(=O)N2CCN(c3ccccc3)CC2)c2ccccc21`: the Potency entry is “inactive”.

On to `O=C(NCc1cccc(Cl)c1)C1CCN(c2nnc(N3CCCC3=O)s2)CC1`, for which the Potency entry is “inactive”.

With `CSc1nc2sc3c(c2c(=O)[nH]1)CCc1ccccc1-3`, the Potency entry was “inactive”.

Take `CCOc1ccc(OCC(=O)Nc2c3c(nn2C(C)(C)C)CS(=O)(=O)C3)cc1`: the Potency result is “inactive”.

Take `Cc1ccc(NC(=S)NCc2ccccc2Cl)c(C)c1`: the Potency is 6.31 µM (active).

As to `CCCCCC(=O)Nc1ccc(C(=O)N/N=C/c2ccc([N+](=O)[O-])cc2)cc1`, the Potency result was “inactive”.

As to `CC(=O)c1ccc(OCC(O)CN2CCN(S(=O)(=O)c3cccc(Br)c3)CC2)cc1` (configuration not stated), the Potency result was “inactive”.

Regarding `COc1ccc(N2CCC(N3CCN(C)C(CCO)C3)CC2)cc1` (configuration not stated), the Potency entry was “inactive”.

`COc1ccc(C(=O)NCc2nnc(SCC(=O)NC3=NCCS3)n2C)cc1`: the Potency result was “inactive”.

As to `CCOC(=O)C1=C(C)c2ccccc2OC1(C)C(=O)OCC` (configuration not stated), the Potency result is “inactive”.

As to `Cn1c(CCNS(=O)(=O)c2ccc(F)cc2)nnc1SCc1cccnc1`, the Potency entry was “inactive”.

As for `CC(=O)Oc1ccc(-c2nc3c(C)cccc3c(=O)o2)cc1`, the Potency result is “inactive”.

As for `CCOc1ccc(C(=O)Nc2ccc(CN3CCOCC3)cc2)cc1Cl`, the Potency result is “inactive”.

As to `O=C1C(=O)N(CCCN2CCOCC2)C(c2ccc([N+](=O)[O-])cc2)/C1=C(\O)c1ccc2c(c1)OCCO2` (configuration not stated), the Potency result was “inactive”.

With `CC(C)c1ccc(/C=C2\NC(=O)NC2=O)cc1`, the Potency result is “inactive”.

For the compound `O=C(CCC(=O)c1cccs1)NC1CCCCCC1`, the Potency result was “inactive”.

`Cc1ccc(/C=N/NC(=O)c2cc3ccccc3cc2O)o1`: the Potency was 1.41 µM (active).

For `COCCNC(=O)C1CCN(C(=O)C2CC(=O)N(c3ccc(C)cc3)C2)CC1` (configuration not stated), the Potency entry is “inactive”.

In the case of `CCCCNC(=S)NNC(=O)c1cc(C)on1`, the Potency was 10 µM (active).

Turning to `O=C(c1noc2c1CCCC2)N1CCc2ccccc2C1`, the Potency result is “inactive”.

Consider `CCOc1ccc2nc(/N=C/c3nc(-c4ccccc4)oc3O)sc2c1`, for which the activity change, negative = inhibition is -14.9% [at 10 µM] (inactive).

Regarding `N#Cc1cc([N+](=O)[O-])ccc1NCC1CCCO1` (configuration not stated), the Potency entry was “inactive”.

On to `Cc1cccc(NC(=S)N2CCC(c3nc4ccccc4s3)CC2)c1`, for which the Potency is 12.6 µM (active).

As to `CN(C)C(=S)Nc1ccc(Br)cc1Cl`, the Potency result was “inactive”.

As to `CN(CC(=O)Nc1c(Cl)cccc1Cl)C(=O)c1ccncc1`, the Potency result is “inactive”.

With `Cc1ccccc1N/C(SCc1ccc(Cl)cc1)=C(/C#N)C(N)=O`, the Potency result is “inactive”.

Consider `COc1ccc(NS(=O)(=O)c2ccc(NC(C)=O)cc2)cc1OC`, for which the activity change, negative = inhibition was 35.4% [at 0.365 µM] (inactive).

For the compound `COCCNc1ncnc2c1nc1n2CCCC1`, the Potency result is “inactive”.

As for `CN(C)CCN(C(=O)C1=COCCO1)c1nc2ccc(Cl)cc2s1`, the Potency entry is “inactive”.

As to `COc1ccc(CCNC(=O)C(=O)NCC2OCCN2S(=O)(=O)c2ccc(F)cc2)cc1OC` (configuration not stated), the Potency result is “inactive”.

Turning to `CCN1CN(Cc2ccccc2)CNC1=S`, the Potency was 12.6 µM (active).

As for `CCn1c(Cc2ccccc2)nnc1SCc1nc2ccccc2c(=O)[nH]1`, the Potency result was “inactive”.

With `COc1ccc(Cl)cc1C(=O)NCC#N`, the Potency result is “inactive”.

With `C=CCC(Nc1ccccc1)c1cccc(OC)c1OC` (configuration not stated), the Potency result is “inactive”.

`O=C(NC1CCN(C(=S)Nc2ccc(Cl)cc2)CC1)C1CCCCC1`: the Potency result was “inactive”.

Take `C/C(=N\NC(=O)Cc1ccccc1[N+](=O)[O-])c1cccnc1`: the Potency result is “inactive”.

As for `Cc1ccccc1OCC(=O)Nc1ccc(S(=O)(=O)N2CCOCC2)cc1`, the Potency result was “inactive”.

As for `COc1cccc(CNC(=O)COc2cc(O)c3c(c2)OC(C)(C)CC3=O)c1`, the Potency entry is “inactive”.

On to `CC(CC(=O)O)CC(=O)NNC(=O)c1cccc(Br)c1` (configuration not stated), for which the Potency result is “inactive”.

On to `COc1cccc(NC(=O)C(=O)c2cn(CC(=O)N3CCOCC3)c3ccccc23)c1`, for which the Potency result is “inactive”.

Take `Cc1ccc2nc(-c3ccc(NC(=O)CN(C)S(=O)(=O)c4ccccc4)cc3)sc2c1`: the Potency was 2 µM (active).

Turning to `COc1cc(OC)c(C(=O)NC2CCCCCC2)cc1OC`, the Potency result is “inactive”.

Regarding `CCN1C(=S)N[C@@H](c2cccc(C(F)(F)F)c2)C(C(=O)OC)=C1C`, the Potency result is “inactive”.

For the compound `Cc1cc(C)c(C(=O)CSc2nc(C)cc(=O)[nH]2)c(C)c1`, the Potency result is “inactive”.

For the compound `Cc1ccc(Cn2cc(C(=O)NN)c(=O)c3ccc(F)cc32)cc1`, the Potency result was “inactive”.

As to `COCc1ccc(C(=O)NC2CC(C)(C)Cc3c2cnn3-c2ccc(C)cc2)o1` (configuration not stated), the Potency result was “inactive”.

As for `Cc1ccc(CN2CCNC(=O)C2CC(=O)NCc2csc(C(C)C)n2)cc1` (configuration not stated), the Potency entry was “inactive”.

Consider `CC(C)NC(=O)N1CCN(c2ccncc2S(=O)(=O)N2CCCCC2)CC1`, for which the Potency result is “inactive”.

On to `CCOC(=O)/C(=N\Nc1ccccc1[N+](=O)[O-])c1csc(Nc2ccccc2)n1`, for which the Potency was 11.2 µM (active).

With `COCCn1c(SCC(=O)Nc2nc(C)cs2)nnc1C(C)C`, the Potency result was “inactive”.

As for `Cc1csc(-c2coc3cc(O[C@@H]4O[C@H](CO)[C@@H](O)[C@@H](O)[C@H]4O)ccc3c2=O)n1`, the Potency was 3.16 µM (active).

Consider `COc1ccc(N2C(=O)CNC2=S)cc1`, for which the Potency result was “inactive”.

For the compound `COc1ccc(CCN2C(=O)C(C)=C(C)C2=O)cc1OC`, the Potency entry is “inactive”.

With `CCCc1cc(C(=O)N2CCCC(CO)(CCCc3ccccc3)C2)n(C)n1` (configuration not stated), the Potency result was “inactive”.

With `Cc1[nH]c(C)c(S(=O)(=O)N2CCC(C)CC2)c1C(=O)N1CCCC1`, the Potency entry was “inactive”.

Turning to `O=c1[nH]c2ccc(S(=O)(=O)N3CCCC3)cc2[nH]1`, the Potency result was “inactive”.

For `COc1ccc(C(=O)Nc2ccccc2C(=O)N/N=C/c2ccccc2OC)cc1`, the Potency was 15.8 µM (active).

With `COc1ccccc1/C=C/C(=O)NC1CC2CCC1C2` (configuration not stated), the Potency entry is “inactive”.

Regarding `CN(C)CCN(C(=O)C1CCCCC1)c1nc2cc3c(cc2s1)OCO3`, the Potency result is “inactive”.

Regarding `Cn1nccc1C(=O)N1CCCC(C(=O)c2ccc(Oc3ccccc3)cc2)C1` (configuration not stated), the Potency entry is “inactive”.

As for `CCCc1nc2sc3c(c2c(=O)n1NC(=O)CCCl)CCCC3`, the Potency entry was “inactive”.

In the case of `COc1cccc(CNn2cn[nH]c2=S)c1OCc1ccccc1`, the Potency was 2.51 µM (active).

For `CCOC(=O)c1cccc(NC(=O)CN2C(=O)C3CC=CCC3C2=O)c1` (configuration not stated), the Potency result is “inactive”.

For `Cc1cc(NC(=O)CN2CCCC(C)C2)n(-c2nc3ccccc3s2)n1` (configuration not stated), the Potency is 1.58 µM (active).

Turning to `CCN(CC(=O)Nc1cccc(S(N)(=O)=O)c1)Cc1nc2ccccc2c(=O)[nH]1`, the Potency was 2.82 µM (active).

In the case of `CC1(C(=O)N/N=C/c2cc3c(cc2Br)OCO3)CC1(Br)Br` (configuration not stated), the Potency entry was “inactive”.

For the compound `Cc1ccc(-c2ccc(=O)n(Cc3ccc(F)cc3Cl)n2)cc1`, the Potency result was “inactive”.

Regarding `Cc1ccc(NC(=O)C2CCN(S(=O)(=O)c3ccc4c(c3)NC(=O)CO4)CC2)cc1C`, the Potency result is “inactive”.

On to `Nc1ccc(-c2nnc(-c3ccccc3)o2)cc1`, for which the Potency result was “inactive”.

Turning to `O=C(NCCCN1CCOCC1)c1cc(-c2ccc(Cl)cc2)on1`, the Potency was 11.2 µM (active).

With `COc1ccc(C(C(=O)NC2CCCC2)N(CCCO)C(=O)Cn2nnc(-c3ccc(C)o3)n2)cc1` (configuration not stated), the Potency entry is “inactive”.

As to `COc1ccc(/C=C2/S/C(=N/N=C3\CC4CCC3(C)C4(C)C)NC2=O)cc1` (configuration not stated), the Potency is 10 µM (active).

For the compound `COc1ccc(C2/C(=C(/O)c3ccccc3)C(=O)C(=O)N2C)c(OC)c1` (configuration not stated), the Potency entry is “inactive”.

For the compound `CN(Cc1c(F)cccc1Cl)S(=O)(=O)c1cccs1`, the Potency result is “inactive”.

With `Cc1cccc(C(=O)Nc2nnc(S(=O)(=O)N3CCCCCC3)s2)c1`, the Potency result is “inactive”.

`O=C(CN1C(=O)COc2ccc(Cl)cc21)N1CCOCC1`: the Potency result was “inactive”.

For `COc1ccc2nc(C)cc(Nc3cccc(C(=O)O)c3)c2c1`, the Potency result was “inactive”.

On to `Cc1ccc(Cl)c(OCC(=O)N2CCc3ccccc3C2)c1`, for which the activity change, negative = inhibition was 3.92% [at 1.91 µM] (inactive).

On to `COc1ccc(CNC(=O)CN(c2ccc(OC)c(Cl)c2)S(=O)(=O)c2ccc(C)cc2)cc1`, for which the Potency result is “inactive”.

For the compound `CCNc1ncc2ncc(=O)n(CCc3ccccc3)c2n1`, the Potency entry is “inactive”.

In the case of `CSc1ccc(S(=O)(=O)N2CCC(C(=O)NCc3ccncc3)CC2)cc1`, the Potency entry was “inactive”.

Take `Brc1ccc2nc(N3CCCC3)sc2c1`: the Potency result was “inactive”.

On to `O=C1CCCC2=C1C(c1ccccc1)n1c(s/c(=C/c3cccc(F)c3)c1=O)=N2` (configuration not stated), for which the Potency result was “inactive”.

For `O=C(COC(=O)c1ccc(Oc2ccccc2)cc1)Nc1nnc(-c2ccccc2)o1`, the Potency is 2.82 µM (active).

Turning to `COC(=O)c1ccc(C(=O)Nc2cc(Cl)ccc2Cl)cc1NC(=O)c1ccccc1C`, the Potency is 11.2 µM (active).

As to `O=C(/C=C/NNC(=O)c1cccc(Br)c1)c1ccccc1`, the Potency entry was “inactive”.

Turning to `Cc1ccc(-n2c(SCC(=O)N3c4ccccc4Sc4ccccc43)nnc2-c2ccncc2)cc1`, the Potency result was “inactive”.

For `CN(Cc1ccc2nsnc2c1)Cc1nc(Cc2cccc(F)c2)no1`, the Potency entry is “inactive”.

Turning to `C=C(C)CNC(=S)N/N=C/c1ccccc1OCC(=O)O`, the Potency is 10 µM (active).

`COc1ccc(NC(=O)CCCN2C(=O)C(c3ccccc3)Oc3cccnc32)cc1` (configuration not stated): the Potency result was “inactive”.

With `COc1ccc(CN(C)C(=O)c2cc(-c3ccc(C)cc3C)nc3ccccc23)c(OC)c1OC`, the Potency entry is “inactive”.

As to `O=C(CCC(=O)Nc1ccccc1)N/N=C/c1ccccc1F`, the Potency entry was “inactive”.

Consider `COc1cc(NS(=O)(=O)c2ccc(NC(=S)NC(=O)c3ccccc3)cc2)nc(OC)n1`, for which the Potency result was “inactive”.

With `c1ccc2c(c1)CCc1snnc1-2`, the Potency result is “inactive”.
